Inconclusive results are not listed. A number with no mark means an inactive call. Active and inactive are the calls of the source. The call rests on the fitted dose curve; in most records, active means well fitted cell-killing curve with a large enough effect; inconclusive means small, poorly fitted or top-dose-only effect; inactive means flat fitted curve, though single readings scatter.
Tests used:
[1] = Cellular viability qHTS for adrenocortical cancer (ACC) cell line SW-13 (AID 1963989); conditions: SW-13 ACC cells viability, CellTiter-Glo, 48 h; activity (max response): hits give low values; further: nearly all actives have a fitted effect of over 65% in size;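 on activity (max response): cells grown in serum-free medium with ITS supplement; on the % scale 0 is the no-effect control and ±100 the full control effect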
How it was run: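 48 h treatment, SW-13 in ITS/DMEM serum-free; doses up to 46 uM; readout CellTiter-Glo luminescence; curve fit four-parameter logistic.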

[2] = Cellular viability qHTS for adrenocortical cancer (ACC) cell line NCI-H295R (AID 1963990); further: nearly all actives have a fitted effect of over 60% in size
How it was run: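 Compound titrations (up to 46 uM final) are applied to NCI-H295R cultures for 48 h at 37C. Viable cell number is estimated by CellTiter-Glo signal, normalised to DMSO and doxorubicin controls.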
Potency means the concentration at half of the fitted maximal effect.

Structure (SMILES): CCCC(=O)O[C@]1(C(=O)CC)CC[C@H]2[C@@H]3CCC4=CC(=O)CC[C@]4(C)[C@H]3[C@@H](O)C[C@@]21C
- activity (max response) [1]: 0.342%
- Potency [2]: inactive

Structure (SMILES): COc1ccc(-c2oc3c(CC=C(C)C)c(OC4O[C@H](CO)[C@@H](O)[C@H](O)[C@H]4O)cc(O)c3c(=O)c2OC2O[C@@H](C)[C@H](O)[C@@H](O)[C@H]2O)cc1 (stereo not given in full)
- activity (max response) [1]: 7.81%
- Potency [2]: inactive

Structure (SMILES): COc1ccc(-n2cnc3cc(C(=O)N4CCCCC4)ccc32)cc1
- activity (max response) [1]: -10.1%
- Potency [2]: inactive

Structure (SMILES): C[N+]1(C)CCC(OC(=O)C(O)(c2ccccc2)C2CCCC2)C1 (stereo not given)
- activity (max response) [1]: 7.55%
- Potency [2]: inactive

Structure (SMILES): Nc1cc(C(F)(F)F)c(-c2nc(N3CCOCC3)nc(N3CCOCC3)n2)cn1
- Potency [1]: 11.2 µM (active)
- Potency [2]: 2 µM (active)

Structure (SMILES): Cc1onc(-c2ccc(F)cc2)c1COc1ccc(C(=O)N2CCS(=O)(=O)CC2)cn1
- activity (max response) [1]: -15%
- Potency [2]: inactive

Structure (SMILES): Cc1c(N)c(=O)n(-c2ccccc2)n1C
- activity (max response) [1]: -4.39%
- Potency [2]: inactive

Structure (SMILES): COc1cc(-c2cn(C)c(=O)c3cnccc23)c(OC)cc1CN(C)C
- activity (max response) [1]: 19.4%
- Potency [2]: inactive

Structure (SMILES): Nc1ccc2cc3ccc(N)cc3nc2c1
- Potency [1]: 6.51 µM (active)
- Potency [2]: 2.59 µM (active)

Structure (SMILES): CC(C)C(N)C(=O)OCC(CO)OCn1cnc2c(=O)[nH]c(N)nc21 (stereo not given)
- activity (max response) [1]: -23%
- Potency [2]: inactive

Structure (SMILES): CC(Oc1c(Cl)cccc1Cl)C1=NCCN1 (stereo not given)
- activity (max response) [1]: 12.6%
- Potency [2]: inactive

Structure (SMILES): CCC(CC)C(c1ccc(Nc2nc3ccccc3s2)cc1)n1cncn1 (stereo not given)
- Potency [1]: 22.4 µM (active)
- Potency [2]: 17.8 µM (active)

Structure (SMILES): Cc1c(N(C)CS(=O)(=O)O)c(=O)n(-c2ccccc2)n1C
- activity (max response) [1]: 3.83%
- Potency [2]: inactive

Structure (SMILES): c1ccc(CNCCNCc2ccccc2)cc1
- activity (max response) [1]: -0.207%
- Potency [2]: inactive

Structure (SMILES): COCCOC(=O)C1=C(C)NC(C)=C(C(=O)OC(C)C)C1c1cccc([N+](=O)[O-])c1 (stereo not given)
- activity (max response) [1]: 7.46%
- Potency [2]: inactive

Structure (SMILES): OC(CCCN1CCCCC1)(c1ccccc1)c1ccccc1
- activity (max response) [1]: -5.81%
- Potency [2]: inactive

Structure (SMILES): COc1ncc(Nc2ncc(C(C)N3CCN(S(C)(=O)=O)CC3)cc2-c2nc(C)nc(N)n2)cc1F (stereo not given)
- activity (max response) [1]: -11.9%
- Potency [2]: inactive

Structure (SMILES): Cc1cc(O)cc(C)c1Cl
- activity (max response) [1]: 6.52%
- Potency [2]: inactive

Structure (SMILES): COc1cc(/C=C(\C#N)C(=O)Nc2nnc(C(F)(F)F)s2)ccc1OCc1ccc(C(F)(F)F)cc1C(F)(F)F
- activity (max response) [1]: -15.8%
- Potency [2]: inactive

Structure (SMILES): COc1ccc(Cl)cc1-c1cc(=O)[nH]c(=S)n1CC(N)=O
- activity (max response) [1]: -3.52%
- Potency [2]: inactive

Structure (SMILES): C/C(=C1\CCOC(=O)S1)N(C=O)Cc1cnc(C)nc1N
- activity (max response) [1]: -4.19%
- Potency [2]: inactive

Structure (SMILES): CS(=O)(=O)c1ccc([C@@H](O)[C@@H](CF)NC(=O)C(Cl)Cl)cc1
- activity (max response) [1]: -12.7%
- Potency [2]: inactive

Structure (SMILES): CC[C@H](c1ccc(O)cc1)[C@@H](CC)c1ccc(O)cc1
- Potency [1]: 5.17 µM (active)
- Potency [2]: 2.59 µM (active)

Structure (SMILES): COc1cc2c3c(n(CCCNCCO)c(=O)c2cc1OC)-c1cc2c(cc1C3=O)OCO2
- Potency [1]: 0.447 µM (active)
- Potency [2]: 2.82 µM (active)

Structure (SMILES): CCOC(=O)C(C#N)=C(c1ccccc1)c1ccccc1
- activity (max response) [1]: -5.89%
- Potency [2]: inactive
